We go through 40 molecules from the supplement of paper PMC10981050.

Counter-ions that a name gives are not always drawn.

The test system of the assay is MOLM14. Description: cell viability relative to vehicle control; higher = less cytotoxic. The note with it: 10 µM; SRSF2 genotype: SRSF2 P95H/wt. In a few lines: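 Screening covered the Selleck bioactive, kinase and epigenetic probe libraries, less identity-inconsistent compounds, on CRISPR-edited mutant clones and isogenic wild-type clones of four leukaemia lines. Cells, at 2000 per well in 50 µL medium, received a single 10 µM acoustically dispensed dose. After 48 h the supernatant was removed and CellTiter-Glo luminescence was read. Viability was analysed in Genedata Screener as percent of the on-plate vehicle control.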
Usually cell viability stands for a read-out of living cells in per cent, often relative to untreated cells. Turning to `Cc1cc(C)c(-c2csc(NC(=O)c3ccccc3)n2)c(C)c1`, the cell viability was 45%. To `O=C(/C=C/c1ccc(O[C@@H]2O[C@H](CO)[C@@H](O)[C@H](O)[C@H]2O)cc1)c1ccc(O)cc1O` [Isoliquiritin] belongs 69.7%; to `COc1ccc(-c2oc3c(CC=C(C)C)c(O)cc(O)c3c(=O)c2O[C@@H]2O[C@@H](C)[C@H](O)[C@@H](O)[C@H]2O)cc1` [Baohuoside I], 87.8%; to `CCCCCCCCCC(=O)N[C@@H](Cc1c[nH]c2ccccc12)C(=O)N[C@H](CC(N)=O)C(=O)N[C@@H](CC(=O)O)C(=O)N[C@@H]1C(=O)NCC(=O)N[C@@H](CCCN)C(=O)N[C@@H](CC(=O)O)C(=O)N[C@H](C)C(=O)N[C@@H](CC(=O)O)C(=O)NCC(=O)N[C@H](CO)C(=O)N[C@@H]([C@H](C)CC(=O)O)C(=O)N[C@@H](CC(=O)c2ccccc2N)C(=O)O[C@@H]1C` [Daptomycin], 99%. The result for `c1ccc2occc2c1` [2,3-Benzofuran] reads 98.4%. The result for `O=C(O)CC(C(=O)O)n1c(O)c(C2=c3cc(Br)ccc3=NC2=O)sc1=S` (stereo not given) reads 81.8%. Consider `CCN1CCN(c2cc3c(cc2F)c(=O)c(C(=O)O)cn3C2CC2)CC1` [Enrofloxacin], for which the cell viability was found to be 103%.

In the case of `COc1ccc2c(c1O)-c1c(O)c(OC)cc3c1[C@H](C2)[N+](C)(C)CC3` [Magnoflorine], the cell viability stood at 99.3%. To `CC(=O)OCC(=O)[C@@]1(O)CC[C@H]2[C@@H]3CCC4=CC(=O)CC[C@]4(C)[C@@]3(F)[C@@H](O)C[C@@]21C` [Fludrocortisone acetate] belongs 111%; to `NC(=O)NO` [Hydroxyurea (Cytodrox)], 109%.

`Nc1ncnc2c1nc(Br)n2[C@@H]1O[C@@H]2COP(=O)(O)O[C@H]2[C@H]1O` [8-Bromo-cAMP]: the cell viability is 65.9%.

For `Cc1cccc(Nc2nc(-c3ccncc3)cs2)c1`, the cell viability is 74.2%. The result for `CC12CCC(CC1)C(C)(C)O2` [Eucalyptol] reads 104%; that for `CCc1c(Cl)c(O)c(Cl)c(O)c1C(=O)O[C@H]1[C@H](O)[C@H](OC)[C@H](OC/C2=C\C=C\C[C@H](O)/C(C)=C/[C@H](CC)[C@@H](O[C@@H]3OC(C)(C)[C@@H](OC(=O)C(C)C)[C@H](O)[C@@H]3O)/C(C)=C/C(C)=C/C[C@@H]([C@@H](C)O)OC2=O)O[C@@H]1C` [Fidaxomicin], 74.9%. The result for `CO[C@H]1/C=C/O[C@@]2(C)Oc3c(C)c(O)c4c(O)c(c(/C=N/N5CCN(C)CC5)c(O)c4c3C2=O)NC(=O)/C(C)=C\C=C\[C@H](C)[C@H](O)[C@@H](C)[C@@H](O)[C@@H](C)[C@H](OC(C)=O)[C@@H]1C` [Rifampin] reads 83.1%; that for `COc1ccc(C2CNC(=O)C2)cc1OC1CCCC1` (stereo not drawn) [S-(+)-Rolipram], 99.8%; that for `C#C[C@]1(O)CC[C@H]2[C@@H]3CCc4cc(OC5CCCC5)ccc4[C@H]3CC[C@@]21C` [Quinestrol], 78.8%. The result for `COc1cccc2cc(-c3nc([C@H]4CC[C@H](C(=O)O)CC4)n4ncnc(N)c34)[nH]c12` reads 29.4%. For `O=C(/C=C/c1ccc(O)c(O)c1)c1ccc(O)cc1O` [Butein], the cell viability stood at 52.4%. To `CN(C)c1ccc(C(=O)NCCCCCCC(=O)NO)cc1` belongs 1.22%; to `O=c1c2cc(O[C@@H]3O[C@H](CO)[C@@H](O)[C@H](O)[C@H]3O)c(O)cc2oc2cc(O)c([C@@H]3O[C@H](CO)[C@@H](O)[C@H](O)[C@H]3O)c(O)c12` [Neomangiferin], 99.4%.

Consider `O=c1[nH]c(=O)n([C@H]2C[C@H](O)[C@@H](CO)O2)cc1/C=C/Br` [Brivudine], for which the cell viability stood at 95.6%. The result for `Cc1c(C(=O)Nc2ccc(Oc3ccnc4[nH]cc(-c5ccccc5)c34)c(F)c2)c(=O)n(-c2ccc(F)cc2)n1C` reads 8.77%; that for `CC(=O)CCc1ccc(OC(C)=O)cc1` [Pherocon (4-(4-Acetoxyphenyl)-2-butanone)], 109%. The result for `C[C@@H](N)[C@H]1CC[C@H](C(=O)Nc2ccncc2)CC1` reads 97.2%. `COC(=O)C=Cc1ccc(O)c(OC)c1` [Ferulic acid methyl ester]: the cell viability was found to be 105%. The result for `CN1C(N)=N[C@](C)(c2cc(NC(=O)c3ccc(F)cn3)ccc2F)CS1(=O)=O` [Verubecestat (MK-8931)] reads 94.4%; that for `C[C@H]1O[C@@H](Oc2c(-c3cc(O)c(O)c(O)c3)oc3cc(O)cc(O)c3c2=O)[C@@H](O)[C@@H](O)[C@@H]1O` [Myricitrin (Myricitrine)], 104%. In the case of `O=C(O)C1=CO[C@@H](O[C@@H]2O[C@H](CO)[C@@H](O)[C@H](O)[C@H]2O)[C@H]2[C@@H]1C=C[C@]2(O)CO` [Monotropein], the cell viability is 104%. The result for `CNC(=O)[C@H](Cc1c[nH]c2ccccc12)NC(=O)[C@@H](CC(=O)NO)CC(C)C` [Ilomastat (GM6001, Galardin)] reads 88.2%. The result for `COC(c1ccccc1)(c1ccccc1)[C@H](Oc1nc(C)cc(C)n1)C(=O)O` [Ambrisentan] reads 102%. To `COc1ccc2c3c1O[C@H]1C[C@@H](O)C=C[C@@]31CCN(C)C2` [Galanthamine] belongs 97.9%; to `CCC(=O)O[C@@H]1CC(=O)O[C@H](C)C/C=C/C=C/[C@H](O)[C@H](C)C[C@H](CC=O)[C@H](O[C@@H]2O[C@H](C)[C@@H](O[C@H]3C[C@@](C)(O)[C@@H](OC(=O)CC)[C@H](C)O3)[C@H](N(C)C)[C@H]2O)[C@H]1OC` [Midecamycin], 93.3%; to `O=C(O)CCc1ccc(O)cc1O` [Hydroumbellic acid], 100%. In the case of `CCCn1/c(=N/C(=O)c2cccc(C(N)=O)c2)[nH]c2ccccc21` [Takinib], the cell viability was 77.8%. The result for `Cc1cc(F)c(Nc2ncnc3cc(OCc4ccccc4)ccc23)cc1O` reads 93.3%. For `COc1ccc(NC(=O)c2ccc(C(=N)N(C)C)cc2)c(C(=O)Nc2ccc(Cl)cn2)c1` [Betrixaban maleate], the cell viability came to 99.9%. For the molecule `Cc1cn([C@H]2C=C[C@@H](CO)O2)c(=O)[nH]c1=O` [Stavudine], the cell viability was 102%. To `O=C1/C(=C/c2cccs2)CC/C1=C\c1cccs1` belongs 105%; to `CN1CC(=O)N2[C@H](c3ccc4c(c3)OCO4)c3[nH]c4ccccc4c3C[C@@H]2C1=O` [Tadalafil (Cialis)], 97.3%.
